Experimental data: PubChem BioAssay AID1159580 (chemical genetic matrix, 2015)
Among all 5,500 compounds or so, about 2,000 (36%) were called active. Not shown: some 18% with an inconclusive outcome. Cut-off read from the data, not from the text of the source: active = normalized growth mostly below about 0.91 (no sharp cut-off); inconclusive = no clear call, values can overlap the other calls; inactive = mostly above about 0.92. The list shows a part of the results.

Assay: chemical genetic growth profiling, strain panel (AID 1159580);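 note: tested at 20 µM; growth read once vehicle control cultures reached saturation at 30 °C; 1 = growth at the plate median or of vehicle wells; lower values mean less growth of the strain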
Conditions: S. cerevisiae deletion strains, growth OD

Measured: normalized growth

O=C1CC2(CCCC2)CC(=O)N1CCCCN1CCN(c2ncccn2)CC1
inactive: locus YAL021C, strain ccr4, active compounds read low 0.985 | locus YAL026C, strain drs2, active compounds read low 1.03 | locus YAL030W, strain snc1, active compounds read low 0.998 | locus YAL040C, strain CLN3, active compounds read low 0.987 | locus YBL061C, strain skt5, active compounds read low 0.995 | locus YBR009C, strain hhf1, active compounds read low 0.989 | locus YBR023C, strain chs3, active compounds read low 0.996 | locus YBR171W, strain sec66, active compounds read low 1.01 | locus YBR231C, strain swc5, active compounds read low 0.993 | locus YBR279W, strain paf1, active compounds read low 0.999 | locus YCL011C, strain gbp2, active compounds read low 1 | locus YCL016C, strain dcc1, active compounds read low 1 | locus YCL061C, strain MRC1, active compounds read low 0.998 | locus YCL069W, strain vba3, active compounds read low 1 | locus YCR088W, strain abp1, active compounds read low 1.01 | locus YDL005C, strain med2, active compounds read low 0.993 | locus YDL040C, strain nat1, active compounds read low 0.996 | locus YDR001C, strain nth1, active compounds read low 1.02 | locus YDR069C, strain doa4, active compounds read low 0.978 | locus YDR137W, strain rgp1, active compounds read low 0.984 | locus YDR159W, strain sac3, active compounds read low 0.985 | locus YDR195W, strain ref2 0.974 | locus YDR297W, strain sur2, active compounds read low 1 | locus YDR334W, strain swr1, active compounds read low 1.01 | locus YDR335W, strain msn5, active compounds read low 1 | locus YDR392W, strain spt3, active compounds read low 0.801 | locus YEL003W, strain gim4, active compounds read low 1.01 | locus YEL037C, strain rad23, active compounds read low 1.01 | locus YEL061C, strain CIN8 (second series), active compounds read low 1.01 | locus YER002W, strain NOP16, active compounds read low 1.01 | locus YER015W, strain faa2, active compounds read low 0.998 | locus YER016W, strain bim1, active compounds read low 0.996 | locus YER111C, strain swi4, active compounds read low 1 | locus YER155C, strain BEM2 (second series), active compounds read low 1 | locus YFR010W, strain ubp6, active compounds read low 1.02 | locus YGL167C, strain pmr1, active compounds read low 0.991 | locus YGL173C, strain kem1, active compounds read low 1 | locus YGL227W, strain vid30, active compounds read low 1 | locus YGL240W, strain doc1, active compounds read low 0.978 | locus YGL253W, strain hxk2, active compounds read low 1.01 | locus YHR013C, strain ard1, active compounds read low 0.929 | locus YHR027C, strain rpn1, active compounds read low 1 | locus YHR030C, strain SLT2, active compounds read low 1.06 | locus YHR079C, strain IRE1, active compounds read low 1 | locus YHR142W, strain chs7, active compounds read low 1.02 | locus YJL092W, strain hpr5, active compounds read low 1.04 | locus YJL095W, strain BCK1 (second series), active compounds read low 0.995 | locus YJL095W, strain BCK1, active compounds read low 1 | locus YJL115W, strain asf1, active compounds read low 0.998 | locus YJL129C, strain trk1, active compounds read low 1.02 | locus YJL154C, strain vps35, active compounds read low 1 | locus YJL164C, strain tpk1, active compounds read low 0.986 | locus YJL166W, strain qcr8, active compounds read low 0.987 | locus YJL187C, strain SWE1, active compounds read low 0.996 | locus YJR066W, strain TOR1, active compounds read low 0.959 | locus YJR075W, strain HOC1, active compounds read low 0.978 | locus YKL160W, strain elf1, active compounds read low 0.986 | locus YKR026C, strain gcn3, active compounds read low 1.01 | locus YKR091W, strain srl3, active compounds read low 0.995 | locus YLL001W, strain dnm1, active compounds read low 0.983 | locus YLL026W, active compounds read low 0.987 | locus YLL041C, strain sdh2, active compounds read low 0.999 | locus YLR027C, strain aat2, active compounds read low 0.999 | locus YLR113W, strain HOG1, active compounds read low 1.04 | locus YLR221C, strain rsa3, active compounds read low 0.995 | locus YLR258W, strain gsy2, active compounds read low 0.977 | locus YLR262C, strain YPT6 (second series), active compounds read low 0.958 | locus YLR320W, strain mms22, active compounds read low 0.974 | locus YLR342W, strain FKS1, active compounds read low 1 | locus YLR357W, strain rsc2, active compounds read low 1.02 | locus YLR370C, strain arc18, active compounds read low 1.01 | locus YLR384C, strain iki3, active compounds read low 0.978 | locus YML120C, strain ndi1, active compounds read low 1 | locus YMR058W, strain fet3, active compounds read low 1 | locus YMR125W, strain sto1, active compounds read low 0.998 | locus YMR129W, active compounds read low 1.02 | locus YMR205C, strain PFK2, active compounds read low 0.994 | locus YMR231W, strain pep5, active compounds read low 0.992 | locus YNL071W, strain lat1, active compounds read low 0.999 | locus YNL128W, strain TEP1, active compounds read low 0.979 | locus YNL153C, strain GIM3, active compounds read low 0.996 | locus YNL175C, strain NOP13, active compounds read low 1.01 | locus YNL183C, strain NPR1, active compounds read low 0.96 | locus YNL197C, strain WHI3, active compounds read low 0.96 | locus YNL209W, strain ssb2, active compounds read low 0.986 | locus YNL224C, strain SQS1, active compounds read low 0.996 | locus YNL248C, strain rpa49, active compounds read low 1 | locus YNL322C, strain KRE1 (second series), active compounds read low 0.99 | locus YNR049C, strain mso1, active compounds read low 1.01 | locus YOR001W, strain rrp6, active compounds read low 0.988 | locus YOR070C, strain gyp1, active compounds read low 0.999 | locus YOR080W, strain dia2, active compounds read low 0.987 | locus YOR083W, strain WHI5 (second series), active compounds read low 1.01 | locus YOR083W, strain WHI5, active compounds read low 1.02 | locus YOR106W, strain vam3, active compounds read low 0.997 | locus YOR231W, strain MKK1, active compounds read low 1.01 | locus YOR265W, strain rbl2, active compounds read low 1 | locus YOR270C, strain vph1, active compounds read low 1.03 | locus YOR290C, strain snf2, active compounds read low 0.934 | locus YPL051W, strain arl3, active compounds read low 0.992 | locus YPL078C, strain atp4, active compounds read low 1 | locus YPL106C, strain sse1, active compounds read low 0.999 | locus YPL240C, strain hsp82, active compounds read low 1.01 | locus YPL241C, strain CIN2, active compounds read low 1 | locus YPL256C, strain CLN2, active compounds read low 0.999
